The nature of experiment [1]: kinase inhibitors against Plasmodium liver-stage infection, cell-based, known kinase inhibitor set, luminescence, hepatoma host viability (AID 624392; call rule not given here;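 also: infected cells incubated roughly two days before readout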). The conditions noted are these: Plasmodium liver stage in hepatoma cells, luciferase luminescence, concentration not given here; liver cell % of control: measured here: host liver cell viability; parasite % of control: stronger effect = lower value.

Experiment [2] is described as follows: LFS_MB_1R medulloblastoma cell growth inhibition, synergistic combos for chromothripsis tumors, cisplatin or BGB combos (AID 1671452).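 Also: cells exposed for 96 hours before readout.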 The conditions noted are these: LFS_MB_1R medulloblastoma cells, stronger effect = higher value.
Experiment [3] can be described thus: CRL2098 osteosarcoma cell growth inhibition, synergistic combos for chromothripsis tumors, BGB or cisplatin IC20 combos (AID 1671454).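 Also: cells exposed for 96 h before readout; 0% = vehicle DMSO and 100% = killing by high DMSO.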 The settings on record: CRL2098 osteosarcoma cells, drug combinations, stronger effect = higher value.
Experiment [4] is described as follows: HD-MB03 medulloblastoma cell growth inhibition, synergistic combos for chromothripsis tumors, BGB or cisplatin IC20 combos (AID 1671455; in the data active = inhibition above about 83%;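 also: 0% = vehicle DMSO and 100% = high DMSO as cytotoxic control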). The conditions noted are these: HD-MB03 medulloblastoma cells, stronger effect = higher value.
A short description of experiment [5]: UWB1.289 ovarian carcinoma cell growth inhibition, synergistic combos for chromothripsis tumors, BGB or cisplatin combos (AID 1671456).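 Also: cells exposed to compound for four days; 0% = vehicle DMSO and 100% = killing by high DMSO.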 The conditions noted are these: UWB1.289 ovarian carcinoma cells, stronger effect = higher value.
A short description of experiment [6]: LFS_MB_2R medulloblastoma cell growth inhibition, synergistic combos for chromothripsis tumors, cisplatin combos (AID 1671457).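 Also: cells exposed to compound for four days before readout.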 The settings on record: LFS_MB_2R medulloblastoma cells, stronger effect = higher value.
Experiment [7] in a line: UWB1.289_BRCA1 ovarian cancer growth, cell-based, BGB or cisplatin combinations (AID 1671459). The settings on record: UWB1.289 BRCA1 ovarian carcinoma, drug combinations, stronger effect = higher value.
Experiment [8] is described as follows: human astrocyte viability loss, single and combined drugs, cytotoxicity control for chromothriptic childhood tumor combination screen, cell-based, BGB or cisplatin IC20 combos (AID 1671460).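 Also: cells exposed to compounds for 96 hours before viability readout; 0% = vehicle and 100% = killing control.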 The conditions noted are these: Human astrocytes, drug combinations, stronger effect = higher value.
A short description of experiment [9]: growth inhibition of CRL1545 osteosarcoma cells, cell-based, cisplatin and BGB IC20 combos (AID 1671464).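 Also: cells exposed to compound for 96 hours before readout; 0% = vehicle DMSO and 100% = high DMSO killing control.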 The conditions noted are these: stronger effect = higher value.
The nature of experiment [10]: liver-stage malaria parasite growth inhibition, primary screen, cell-based, HepG2, luciferase luminescence, HepG2 viability (AID 624349; in the data active = parasite load remaining mostly below about 12%, no sharp cut-off; inactive = mostly above about 10%;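 also: 100% = mean of DMSO negative control wells on the same plate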). The conditions noted are these: P. berghei liver stage in HepG2, luciferase luminescence, concentration not given here; parasite load remaining: stronger effect = lower value; viability: measured here: HepG2 viability without parasites.
Experiment [11] in a line: circadian clock period modulators, cell-based, LOPAC library, luminescence reporter (AID 2774; call rule not given here;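 also: values are relative to mean of DMSO wells on each plate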). The settings on record: circadian reporter cells, at 7 µM, actives lie on both sides.
Experiment [12] in a line: hESC survival regulators, cell-based (AID 493140; call rule not given here;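 also: cells exposed to compounds for four days before counting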). The settings on record: human embryonic stem cell survival screen; stronger effect = higher value.
Experiment [13] deals with Hepatitis C virus NS3 helicase. In words: HCV NS3 helicase inhibitors, primary screen, biochemical, fluorescence polarization, LOPAC1280 library (AID 687035; in the data active = inhibition above about 37%). The settings on record: Purified HCV NS3 helicase, Cy5-dT15 ssDNA binding fluorescence polarization; stronger effect = higher value; concentration not given here. A general note: Fluorescence polarisation rises when a labelled molecule tumbles more slowly, as on binding a larger partner.

Experiment [14] can be described thus: Cy5 fluorescence quenching or enhancement artefacts, artefact control for HCV NS3 helicase inhibitor project, biochemical, LOPAC1280 (AID 687037; call rule not given here). The conditions noted are these: Cy5-DNA-NS3h complex fluorescence interference counterscreen. In general terms: Counterscreens check selectivity or assay interference.
A short description of experiment [15]: phospholipid biosynthesis inhibitors in animal cells, primary screen, cell-based, LOPAC library, screen 4 (AID 1347384; call rule not given here). The conditions noted are these: phospholipid biosynthesis inhibition screen, at 10 µM.
Experiment [16] in a line: viability rescue of complex I mutant cybrids, primary screen, cell-based, galactose medium, ATP luminescence (AID 1645843;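 active = z-score of at least 1.8 in each of two replicates, scored against plate mean and spread of sample wells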;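 also: positive z means more ATP and so rescue of galactose-driven cybrid death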). The conditions noted are these: complex I mutant cybrid cells, 72 h, stronger effect = higher value.
Experiment [17] is described as follows: inhibitors of Cryptococcus chitosan production, flow cytometry, Cibacron Brilliant Red staining (AID 1347148; call rule not given here;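 also: compound exposure lasted three days at 37 degrees C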). The settings on record: Cryptococcus neoformans chitosan, stronger effect = lower value; at 10 µM unless noted. Background: A flow cytometer gives signals particle by particle.
The mark [18] stands for this setting: measured here: combination with BGB IC40, at 0.05 µM.
[19] abbreviates: measured here: combination with cisplatin, at 0.5 µM.
[20] abbreviates: measured here: combination with cisplatin, at 5 µM.
[21] abbreviates: measured here: combination with BGB at IC20, at 0.5 µM.
Where [22] appears, read: measured here: combination with cisplatin at IC20, at 0.5 µM.
Where [23] appears, read: measured here: combo with BGB at IC20, at 0.5 µM.
Where [24] appears, read: measured here: combo with cisplatin at IC20, at 0.5 µM.
Setting [25] is: measured here: inhibition with BGB combination, at 0.05 µM.
The mark [26] stands for this setting: measured here: inhibition with cisplatin combination, at 0.05 µM.
Setting [27] is: BGB combination, concentration series, at 5 µM.
[28] abbreviates: cisplatin combination, concentration series, at 5 µM.
[29] abbreviates: measured here: combo with BGB IC20, at 0.5 µM.
Setting [30] is: measured here: combo with cisplatin IC20, at 0.5 µM.
The mark [31] stands for this setting: measured here: with BGB IC20 combination, at 0.5 µM.
Setting [32] is: measured here: with cisplatin IC20 combination, at 0.5 µM.

The source of these data is PubChem BioAssay.

Values joined by “and” are separate entries in the source; they are usually repeats but may differ in a detail not shown here. Equal values may be shown once. Active and inactive are the calls of the source. Rule as the data show it, unless noted: active = inhibition above about 80%; inactive = the rest.

Consider `OCCn1cc(-c2cnc3nnn(Cc4ccc5ncccc5c4)c3n2)cn1`, for which, in experiment [1], the liver cell % of control is 97.5% and 96.9% and 96.4%; the parasite % of control was 74.3% (inactive) and 94.9% (inactive) and 55.7% (inactive).
For `CN1CCc2c(c3ccccc3n2Cc2ccc(C(=O)NO)cc2)C1`, the inhibition in experiment [2] (at 0.5 µM) is -13.1% (inactive); in [2] (setting [18]), -12% and -15.8%; in experiment [2] (setting [19]), -23.4% and -23.9%; in experiment [2] (setting [20]), -0.081% and -53.5%; in [3] (at 0.5 µM), 21.5% (inactive) and -46.3% (inactive); in [3] (setting [21]), -14.9% and -43.1%. For the same compound, the inhibition in experiment [3] (setting [22]) was 34.9% and -68.1%; in [4] (at 0.5 µM), -1.98% (inactive) and 0.91% (inactive); in [4] (setting [23]), -6.31% and -10.4%; in [4] (setting [24]), 1.42% and 11.7%; in [5] (at 0.5 µM), 1.69% (inactive) and 0.65% (inactive); in experiment [5] (setting [25]) it was -1.11% and -13.8%. Also, the inhibition is 3.47% and 1.13% in [5] (setting [26]); -14.9% (inactive) and -18.4% (inactive) in experiment [6] (at 0.5 µM); -17.1% and -16.5% in experiment [6] (setting [19]); -17.1% and 0.035% in [6] (setting [20]); 19.3% and 22.8% in experiment [7] (setting [27]); -0.05% (inactive) and 2.69% (inactive) in experiment [7] (at 0.5 µM). Moreover, the inhibition was 23.3% and 11.9% in experiment [7] (setting [28]); -0.01% (inactive) and -0.33% (inactive) in experiment [8] (at 0.5 µM); 5.22% and 4.02% in [8] (setting [29]); -7.05% and -4.68% in [8] (setting [30]); 17% (inactive) and -23.2% (inactive) in experiment [9] (at 0.5 µM); -9.72% and -7.89% in experiment [9] (setting [31]). For the same compound, the inhibition in [9] (setting [32]) was 29.2% and -33%; in experiment [9] (single agent, at 0.05 µM), -10.6% and -2.77%; in experiment [9] (single agent, at 5 µM) it was 6.01% and -28.9%.
`Cc1cccc(-c2[nH]c(C(C)(C)C)nc2-c2ccc3c(c2)OCO3)n1`: in experiment [10], the parasite load remaining was 33.2% (inactive) and the viability was 61.8%.
Regarding `O=c1c(O)c(-c2cc(O)c(O)c(O)c2)oc2cc(O)cc(O)c12`, the period change in [11] is -0.075 h (inactive). Further, in experiment [12], the survival was 2.42 (inactive). In addition, in [10], the parasite load remaining is 81.9% (inactive) and 74.4% (inactive); the viability was 106% and 74.8%. For the same compound, the inhibition in experiment [13] was 8% (inactive). Further, the fluorescence ratio (interference) in [14] is 1 (inactive). The outcome in [15] was inactive. Further, the z-score in [16] is -1.22 (inactive).
Take `Cc1ccc2c(c1)C(=O)[C@]1(O)CCN(c3ccccc3)C1=N2`: in experiment [17], the fold fluorescence is 7.57 [at 171 µM] (inactive).
For `Cc1cccc(-c2[nH]c(C(C)(C)C)nc2-c2ccc3nccnc3c2)n1`, in [13], the inhibition is -3% (inactive). In addition, the fluorescence ratio (interference) in experiment [14] was 1 (inactive). In addition, the outcome in [15] was inactive. Also, the z-score in experiment [16] is -1.01 (inactive).
For `O=C(c1cc(Cc2n[nH]c(=O)c3ccccc23)ccc1F)N1CCN(C(=O)C2CC2)CC1`, the inhibition in experiment [2] (at 0.5 µM) was 0.5% (inactive) and -18.6% (inactive); in experiment [2] (setting [18]), 4.09% and -28.6%; in experiment [2] (setting [19]), -5.89% and -28.2%; in experiment [2] (setting [20]), 10.2% and -13.4%; in experiment [3] (at 0.5 µM), -22.2% (inactive) and -52% (inactive); in experiment [3] (setting [21]) it was -38.6% and -22.3%. Besides, the inhibition in experiment [3] (setting [22]) was 8.08% and -53.7%; in [4] (at 0.5 µM) it was 0.63% (inactive) and 3.05% (inactive); in [4] (setting [23]) it was -2.67% and 1.02%; in experiment [4] (setting [24]), 5.32% and 12.9%; in experiment [5] (at 0.5 µM), 3.95% (inactive) and -1.88% (inactive); in experiment [5] (setting [25]), -15.9% and -18%. The inhibition in experiment [5] (setting [26]) is -0.831% and -12.7%; in [6] (at 0.5 µM), -13.1% (inactive) and -23.1% (inactive); in experiment [6] (setting [19]), -6.19% and -20.5%; in experiment [6] (setting [20]), -14.1% and -19.5%; in [7] (setting [27]), 15.2% and -17.7%; in [7] (at 0.5 µM), 3.2% (inactive) and -8.35% (inactive). Moreover, the inhibition in experiment [7] (setting [28]) was 8.98% and -4%; in experiment [8] (at 0.5 µM) it was 4.09% (inactive) and -6.96% (inactive); in [8] (setting [29]) it was 0.597% and -11.9%; in experiment [8] (setting [30]) it was 7.1% and 3.7%; in experiment [9] (at 0.5 µM) it was 11% (inactive) and 18.2% (inactive); in experiment [9] (setting [31]), 2.64% and 8.45%. Further, the inhibition in experiment [9] (setting [32]) was 15.2% and 23.1%; in [9] (single agent, at 0.05 µM), 8.77% and 29.2%; in [9] (single agent, at 5 µM) it was 44.7% and 52.9%.
For `CCC(=O)N1CCN(c2ccc(-n3c(=O)ccc4cnc5ccc(-c6cnc7ccccc7c6)cc5c43)cc2C(F)(F)F)CC1`, the liver cell % of control in [1] is 56.3% and 62.9% and 78.1%.

For orientation: inhibition means the drop in the measured response relative to a control, in per cent. The term viability denotes a read-out of living cells in per cent, often relative to untreated cells.
